MARV entry inh: qHTS for inhibitors of binding or entry into cells for Marburg Virus | Marburg virus pseudotyped entry inhibition, cell reporter | Potency, µM (top dose mostly 37.8 µM), actives largely listed as inhibitors | 300,000 compounds, 1.8% hits | AID 540276, 2011; calls by dose curve; tested in HEK293 cells
VACV Venus inh: qHTS for Stage-Specific Inhibitors of Vaccinia Orthopoxvirus: Venus Reporter Primary qHTS | AID 720580, 2013 | Potency, µM (doses to about 36.5 µM), actives largely listed as inhibitors | Vaccinia virus Venus reporter expression, fluorescence | 330,000 compounds, 0.46% hits; calls by dose curve; tested in A549 cells; note: nearly all actives have a fitted effect of over 30% in size
HCV inh: qHTS Assay for Inhibitors of Hepatitis C Virus (HCV) | 340,000 compounds, 3.4% hits | AID 651820, 2012 | Huh7.5.1 HCVcc-Cre infection, luciferase reporter, 44 h | Potency, µM (doses to about 41.8 µM), actives largely listed as inhibitors; active = well fitted inhibition curve with a large enough effect; inconclusive = small, poorly fitted or top-dose-only effect, or another doubt; inactive = no such curve, though single readings can be large or run the other way
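Cells (1,000/well) were plated 4 h before compound, then infected with HCVcc-Cre virus (~0.5 moi). After 44 h further culture, infection was read as luciferase luminescence following a 15 min substrate incubation at room temperature.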
VACV mCherry inh: qHTS for Stage-Specific Inhibitors of Vaccinia Orthopoxvirus: mCherry Reporter Primary qHTS; Vaccinia virus mCherry reporter infection, fluorescence; 310,000 compounds, 0.63% hits; Potency, µM (top dose mostly 36.5 µM), most hits filed as inhibitors; calls by dose curve; tested in A549 cells; note: nearly all actives have a fitted effect of over 35% in size
Lassa entry inh: qHTS for Inhibitors of binding or entry into cells for Lassa Virus. Lassa virus pseudotype entry inhibition, cell reporter. Potency, µM (top dose mostly 37.9 µM), actives largely listed as inhibitors. 300,000 compounds, 1.2% hits. AID 540256, 2011; calls by dose curve; tested in HEK293 cells; note: nearly all actives have a fitted effect of over 50% in size
HCMV inh: qHTS Assay for inhibitors of the human cytomegalovirus (HCMV) | HFF cells, HCMV-luciferase reporter, 72 h; stronger effect = lower value | activity change, negative = inhibition, % at 57.5 µM | 410,000 compounds, 4.5% hits | AID 1259415, 2018; in the data active = activity change below about -60%; inconclusive = no clear call, values can overlap the other calls; inactive = above about -39%
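After 16 h attachment at 37C, HFF cells received test compound and HCMV-luciferase (1 PFU/cell); reporter luminescence read 72 h later, data normalized against buffer-only and known inhibitor Salinomycin.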
Each line names hits and unclear results; the compound was inactive in the other large screens. This is a sample that favours compounds with a hit; in the whole collection about 7.8% have one here.

CCC1CCCCN1CCCNC(=O)Cn1nc(-c2ccc(C)cc2)ccc1=O (stereo unspecified)	MARV entry inh inconclusive, HCV inh inconclusive, HCMV inh -71
O=C(CC1N=C2c3ccccc3N=C(SCC(=O)Nc3ccc(F)cc3)N2C1=O)NCc1ccc2c(c1)OCO2 (stereo unspecified)	none (no result: MARV entry inh, HCV inh)
COc1ccc(NC(=O)CCS(=O)(=O)c2nc(-c3ccc4c(c3)OCO4)cc(C(F)(F)F)n2)cc1	HCMV inh -75.8 (no result: HCV inh)
O=C(COc1ccc(Cl)cc1Cl)Nc1ccc(C(=O)Nc2ccccc2C(=O)O)cc1	none (no result: MARV entry inh, VACV Venus inh, VACV mCherry inh, Lassa entry inh)
CCOC(=O)c1cc(C#N)c(C)nc1N(CC)CC	HCV inh inconclusive, Lassa entry inh 5.6µM
CSc1nc(Cl)c(Cc2ccc(OCC(C)C)cc2)c(N2CCOCC2)n1	HCV inh 11µM, HCMV inh inconclusive (no result: VACV Venus inh, VACV mCherry inh, Lassa entry inh)
CCC(C(=O)Nc1ccccc1Cl)n1nc(C)c2c(C)n(-c3ccccc3)nc2c1=O (stereo unspecified)	MARV entry inh inconclusive, HCV inh inconclusive, HCMV inh -80
Cc1ccc(OCC(=O)Nc2cccc(-c3nnc(-c4ccccc4)o3)c2)c(C)c1	HCV inh inconclusive, Lassa entry inh inconclusive (no result: VACV Venus inh, VACV mCherry inh)
Cc1nc2ccccc2c(=O)n1/N=C/c1cn[nH]c1-c1ccccc1	HCV inh inconclusive, Lassa entry inh inconclusive
Cc1nc2n(c(=O)c1CCN1CCC(c3noc4cc(F)ccc34)CC1)CCCC2O (stereo unspecified)	none (no result: VACV Venus inh, HCV inh, VACV mCherry inh)
CCCCC(=O)NC(c1ccccc1Cl)c1ccc2cccnc2c1O (stereo unspecified)	HCV inh 2.24µM, HCMV inh -95.9 (no result: MARV entry inh, VACV Venus inh, VACV mCherry inh, Lassa entry inh)
CCOc1ccccc1NC(=O)CCCc1nc2ccccc2c(=O)[nH]1	HCMV inh -87 (no result: VACV Venus inh, VACV mCherry inh)
Cc1cc2c(cc1C)C(c1ccccc1OC(C)C)CC(=O)N2 (stereo unspecified)	MARV entry inh 1µM, HCV inh 8.91µM, VACV mCherry inh inconclusive, Lassa entry inh inconclusive
CCOc1ccccc1CNC(=O)C(C)n1nc(C)c2c(C)n(-c3ccccc3)nc2c1=O (stereo unspecified)	MARV entry inh inconclusive, HCV inh 6.3µM, HCMV inh inconclusive
COC(=O)[C@H](COC(C)(C)C)NC(=O)O[C@@H]1C(=O)c2cc(OC)ccc2O[C@H]1c1ccc(OC)c(Br)c1	none (no result: VACV Venus inh, HCV inh, VACV mCherry inh, Lassa entry inh, HCMV inh)
CCC1CCCCN1C(=O)c1nn(-c2ccc(C)cc2)c(=O)c2c1c1ccccc1n2C (stereo unspecified)	none (no result: HCV inh)
Cc1cccc(C)c1NC(=O)C(=O)NCCCN1CCOCC1	VACV Venus inh 2µM, VACV mCherry inh 6.3µM
Cc1cc2cc(C#N)c(NCCNC(=S)NCCCN3CCOCC3)nc2cc1C	HCV inh inconclusive
Cc1ccc(C)c(NC(=O)CN2C(=O)CSc3nc(C)cc(C)c32)c1	none (no result: HCV inh)
Cc1sc2ccccc2[n+]1CCCCBr	VACV Venus inh inconclusive, VACV mCherry inh 7.1µM (no result: MARV entry inh, HCV inh, Lassa entry inh, HCMV inh)
COc1ccc(CC(=O)NC2CC(=O)N(c3ccc(C)c(C)c3)C2)cc1OC (stereo unspecified)	none (no result: MARV entry inh, HCV inh)
O=C(NCc1cc(C(F)(F)F)ccc1Cl)c1cccc2c1C(=O)c1ccc(N3CCCCC3)cc1S2(=O)=O	none (no result: MARV entry inh, Lassa entry inh)
CC(C)COc1ccc(C(=O)Nc2sc3c(c2C(=O)O)CC(C)(C)OC3)cc1	MARV entry inh 1.3µM, HCV inh 10µM, VACV mCherry inh inconclusive, Lassa entry inh inconclusive, HCMV inh inconclusive
Cc1cc(C(=O)Nc2ccc(Cl)cc2)c(C)n1-c1ccccc1	MARV entry inh 1.1µM, Lassa entry inh inconclusive, HCMV inh -93
C=CCNC(=S)N/N=C/c1ccc(-c2ccc(OC)cc2)o1	MARV entry inh inconclusive, VACV Venus inh inconclusive, HCV inh inconclusive, VACV mCherry inh inconclusive, Lassa entry inh 1.8µM
Cc1ccc(NCc2cccn2-c2nnc(N3CCC(C(=O)NCCC(C)C)CC3)s2)cc1	VACV Venus inh inconclusive, HCMV inh -67 (no result: HCV inh, Lassa entry inh)
CS(=O)(=O)Nc1ccc(C(=O)Nc2ccc(S(=O)(=O)N3CCCC3)cc2)cc1	MARV entry inh inconclusive
CCCCCCCc1cc2ccc(F)cc2c2c(C(=O)OC)c(C(=O)OC)c(C(=O)OC)n12	none (no result: VACV Venus inh, HCV inh, VACV mCherry inh, Lassa entry inh, HCMV inh)
CN(Cc1ccc(Cl)c(Cl)c1)C(C(=O)NCc1ccccc1)c1ccc(C(F)(F)F)cc1 (stereo unspecified)	VACV Venus inh inconclusive, VACV mCherry inh 11µM, HCMV inh inconclusive (no result: MARV entry inh, HCV inh, Lassa entry inh)
COCC(=O)N1CCc2ccc(NC(=O)c3ccc(C(F)(F)F)cc3)cc2C1	MARV entry inh inconclusive, HCV inh inconclusive, HCMV inh inconclusive
CC(=O)c1ccc(S(=O)(=O)N2CCN(C(=O)c3ccc(-n4nc(C)c(Cl)c4C)cc3)CC2)cc1	HCV inh 6.3µM, HCMV inh -90 (no result: MARV entry inh, VACV Venus inh, VACV mCherry inh, Lassa entry inh)
C=CCNC(=S)Nc1ccc(Cl)cc1	none
CCc1ccc(-n2nc(C)c3c(C(=O)Nc4cc(C)c(Cl)cc4OC)cc(C)nc32)cc1	none (no result: MARV entry inh, HCV inh)
COCc1nnc(NC(=O)c2ccc(S(=O)(=O)N3CCCC3)cc2)o1	HCMV inh -61
CC(C)c1ccc(/C=N/NC(=O)c2cccc(Cl)c2)cc1	MARV entry inh inconclusive, VACV Venus inh inconclusive, HCV inh 7.1µM, VACV mCherry inh inconclusive, Lassa entry inh inconclusive

Source: PubChem
